Experimental findings from PubChem BioAssay AID709 (SRMLSC, 2007) are described below.

Hit rate of the full screen: of about 65,000 compounds, about 3,600 (5.5%) were called active. Shown is part of a subset that was picked to be rich in actives. Unmarked numbers belong to inactive results.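 Rule for the calls: active = at 10 µM, mean starting fluorescence two-fold or more over control wells; inactive = the rest.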

The assay can be described thus: intrinsic fluorescence of library compounds, ex339/em460 – biochemical, MLSMR library, data from DPM-DC assay, artefact control, profiling panel (AID 709).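 Note: signal is the first read of a kinetic run.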 As to conditions: compound autofluorescence, ex339/em460 nm, NADH buffer; at 10 µM; stronger effect = higher value; 1 = no-compound wells, NADH background.
`COc1nc(Oc2ccc(=O)n(C)n2)nc(N(C)C)n1`: the fluorescence fold increase was 1.04.
Take `N#Cc1c(N)sc2c1CCN(C(=O)OCc1ccccc1)C2`: the fluorescence fold increase is 1.12.
Turning to `Cc1cccc(OCc2nnc(SCC(=O)N3CCN(C(=O)c4ccco4)CC3)n2C)c1C`, the fluorescence fold increase is 1.11.
The result for `CC(=O)c1cccc(NC(=O)c2ccncc2)c1` reads 1.03; that for `CCOc1ccccc1NC(=O)c1cc(S(=O)(=O)N2CCC3(CC2)OCCO3)ccc1F`, 1.05; that for `Cc1ccc2c(c1)N(C(=O)CCC(=O)N1CCc3ccccc3C1)CCO2`, 1.17.
The result for `O=c1c(-c2ccccc2)coc2c(CN3CCOCC3)c(O)ccc12` reads 2.45 (active); that for `CN1CCCc2cc(C#N)c(=O)[nH]c21`, 2.4 (active).
For `COc1ccc(CCN(Cc2cc3cccc(C)c3[nH]c2=O)C(=O)N2CCCC2)cc1OC` the value was 1.08.
In the case of `CC(=O)Nc1ccc(S(=O)(=O)Nc2ccc(N3CCOCC3)c(F)c2)cc1`, the fluorescence fold increase is 1.1.
On to `O=C(Oc1ccccc1)c1ccc2nccnc2c1`, for which the fluorescence fold increase is 1.04.
For `N#Cc1nc(-c2ccc(OCc3ccccc3)cc2)oc1NCCCN1CCOCC1` the value was 3.88 (active); for `O/N=C(\c1ccc2c(c1)OCCO2)C1CCCCC1`, 1.08.
In the case of `O=C1C(C=NCC2CCCO2)=C(O)c2ccccc21` (stereo unspecified), the fluorescence fold increase was 1.09.
The result for `CCOC(=O)N1CCN(C(=O)CN(C2CCCCC2)S(C)(=O)=O)CC1` reads 1.07; that for `CC1(C)CC(=O)C=C(NCCCN2CCCC2=O)C1`, 1.11; that for `CCC(c1nnnn1Cc1ccccc1)N(Cc1cc2cc(OC)ccc2[nH]c1=O)CC1CCCO1` (stereo unspecified), 1.46.
For `CN(C)CCCNC(=O)c1ccc2[nH]c3ccccc3c2c1` the value was 3.36 (active); for `COc1ccccc1NC(=O)CN1CCN(S(=O)(=O)c2ccc(Br)cc2)CC1`, 1; for `Cn1c(CNc2nc(-c3ccccc3)cs2)nnc1SCC(=O)c1ccccc1`, 1.05.
For `Cc1ccc(C(=O)Nc2nnc(-c3ccncc3)s2)o1` the value was 2.14 (active); for `O=c1c2[nH]c3ccc(Cl)cc3c2ncn1Cc1ccccn1`, 1.12; for `CCOC(=O)CN1C(=O)C(O)(CC(=O)c2ccccn2)c2ccccc21` (stereo unspecified), 1.04.
Turning to `C[N+]1(CCNC(=O)/C=N/O)CCCCC1`, the fluorescence fold increase is 1.1.
The result for `Cc1cccc(Cn2c(SCCO)nc3c2c(=O)n(C)c(=O)n3C)c1` reads 0.95; that for `O=C1C=C(NCCNc2c(F)c(F)c(CO)c(F)c2F)CCC1`, 1.14.
Regarding `N#CCSc1nc2ccccc2c(=O)n1-c1ccccc1`, the fluorescence fold increase is 1.11.
The result for `CCC(=O)Oc1cccc(C(=O)Nc2ccc(-c3nnc(-c4ccco4)o3)cc2)c1` reads 1.53; that for `COc1ccc2[nH]c(=O)c(CN(CC3CCCO3)C(=O)Nc3ccccc3)cc2c1` (stereo unspecified), 2.91 (active).
For `CC(C)C(=O)N1CCN(c2nc(-c3ccccc3)c3c(c2C#N)CC(C)(C)OC3)CC1` the value was 2.34 (active); for `COc1cc(-n2c(C)nc3cc(C(=O)NCc4ccco4)ccc32)cc(OC)c1OC`, 1.09; for `CCCCOc1ccc(Cl)cc1CSc1nncn1N`, 1.07.
For `O=C(Oc1cccnc1)c1cc2ccccc2oc1=O` the value was 1.24; for `CCOC(=O)c1csc(NC(=O)c2ccc(S(=O)(=O)N3CCCC3)cc2)n1`, 2.49 (active); for `CCc1ccccc1NC(=O)c1cccs1`, 1.09.
For the compound `Cc1cc(/C=N/n2cnnc2)c(C)n1-c1ccc2ncccc2c1`, the fluorescence fold increase was 1.05.
The result for `CCOC(=O)CSc1nnc(-c2ccco2)n1C` reads 1.04; that for `Cc1cc(=O)oc(C)c1C(=O)Nc1cnc2ccccc2c1`, 1.27.
Regarding `COCCCNC(=O)c1c(F)c(F)c(F)c(F)c1F`, the fluorescence fold increase is 1.04.
`COc1ccccc1Nc1ncnc2c1oc1ccccc12`: the fluorescence fold increase is 1.7.
For `Cc1ccc(S(=O)(=O)c2nc(NCCCn3ccnc3)sc2Cl)cc1` the value was 1.12; for `CCOc1ccc(C2C(C(=O)NC)=C(C)Nc3nc4ccccc4n32)cc1OC` (stereo unspecified), 1.15; for `NC(=O)CSC1=Nc2ccccc2C2=NC(CCC(=O)NCc3ccc(F)cc3)C(=O)N12` (stereo unspecified), 3.51 (active).
For `O=[n+]1c2c(n([O-])c3cc(Br)ccc31)CCC2` the value was 1.07; for `COc1cc2c(cc1NC(=O)CN1CCN(S(=O)(=O)c3ccc(F)cc3)CC1)oc1ccccc12`, 2.72 (active).
The result for `COc1ccc(C2/C(=C(/O)c3ccc(OC(C)C)cc3)C(=O)C(=O)N2CCCN2CCOCC2)cc1` (stereo unspecified) reads 1.01; that for `Cc1onc(-c2ccccc2)c1C(=O)N1CCOCC1`, 1.04.
For the compound `c1ccc(-c2[nH]ncc2-c2nc3ccccc3[nH]2)cc1`, the fluorescence fold increase is 1.2.
The result for `CC(C)C1C2=C(CC(C)(C)CC2=O)ON1c1ccccc1` (stereo unspecified) reads 1.9; that for `Cc1cc(=O)n(C)c(=O)n1CCCNc1ccccc1`, 1.05; that for `CCOC(=O)c1cn(CC(=O)Nc2ccc(C(C)C)cc2)nn1`, 1.16.
The result for `Cc1ccc(-c2c3c(=O)n(C)c(=O)n(C)c3cn2-c2ccccc2O)cc1` reads 3.24 (active); that for `COc1cccc(-c2nnc(NC(=O)c3ccc(S(=O)(=O)N(CC(C)C)CC(C)C)cc3)o2)c1`, 3.77 (active).
For `O=C(CSc1nnc(Cc2ccccc2)n1-c1ccccc1)N1CCOCC1` the value was 1.04.
As for `Cc1cc(O)ccc1-c1cnc2ccccc2n1`, the fluorescence fold increase is 1.05.
Turning to `CC(C)(C)n1nc2c(c1NC(=O)c1ccc(S(=O)(=O)N3CCCC3)cc1)CS(=O)C2` (stereo unspecified), the fluorescence fold increase is 1.02.
For `O=C(NC1CCCC1)c1ccc(Br)s1` the value was 1.08.
The result for `CC1(C)Oc2ccc3ccc(=O)oc3c2/C(=C/NCCO)C1=O` reads 1.05.
For `Cc1cccn2c(=O)c3cc(C#N)c(=O)n(CCCN4CCOCC4)c3nc12` the value was 3.03 (active); for `Cn1c(=O)oc2cc(S(=O)(=O)N3CCC(C(=O)Nc4ccc(OC(F)(F)F)cc4)CC3)ccc21`, 0.99; for `CCOc1ccc(Nc2oc(Cc3ccccc3)nc2C#N)cc1`, 1.13.
Regarding `CN(c1nc2ccccc2n2c(-c3ccco3)nnc12)S(=O)(=O)c1ccccc1`, the fluorescence fold increase is 2.86 (active).
For `COc1ccc(N2C(=O)c3cccc4cccc(c34)C2=O)nn1` the value was 1.57; for `CCOC(=O)N1CCN(C(=O)c2cc3c(ccc4ccccc43)oc2=O)CC1`, 3.93 (active); for `Cc1ccc2cccc(S(=O)(=O)N3CCN(c4ccccc4F)CC3)c2n1`, 1.14.
For `CCn1c(COc2ccccc2)nnc1SCC(=O)Nc1ccc2c(c1)OCCO2` the value was 1.12; for `COc1ccc2c(c1OC)C(=O)OC2c1c(O)nc(SC)n(-c2ccccc2)c1=O` (stereo unspecified), 1.06; for `CCCC(C(=O)NCc1ccco1)N(C(=O)CNS(=O)(=O)c1ccccc1)C1CCCC1` (stereo unspecified), 1.
The result for `CC(C)C(C(=O)NC1CCCCC1)N(CC1CCCO1)C(=O)CNS(=O)(=O)c1ccc(F)cc1` (stereo unspecified) reads 1.11; that for `Cc1nc2ccccc2c(=O)n1CCCn1ccnc1`, 1.18.
`Cc1cc(C)nc(SCc2nnc(SCC(=O)OC3CCCCC3)o2)n1`: the fluorescence fold increase was 1.08.
The result for `CCCCC(=O)Nc1ccc2c(c1)C(=O)NC2=O` reads 2.11 (active).
Turning to `CCCOc1ccc(-c2nc(N)n[nH]2)cc1`, the fluorescence fold increase was 1.14.
For `O=C(Nc1nccs1)C1CCCN1S(=O)(=O)c1cccc2cccnc12` (stereo unspecified) the value was 1.
The result for `Cc1ccc(C(=O)CS(C)(=O)=O)cc1` reads 1.35; that for `CCCCc1nc2ccccc2c(NC(=O)CN2CCN(C)CC2)c1CCC`, 1.08.
The result for `CC(C)n1c(C(O)c2ccccc2)nc2ccccc21` (stereo unspecified) reads 1.13; that for `CCn1nc(C(=O)OCC(=O)N2c3ccccc3CC2C)c2ccccc2c1=O` (stereo unspecified), 1.05; that for `COC(=O)c1cnn2c(C(F)(F)F)cc(-c3ccco3)nc12`, 2.46 (active).
For `CCOc1ccccc1NC(=O)CCN1CCN(S(=O)(=O)c2ccc(OC)cc2)CC1`, the fluorescence fold increase is 1.
Take `O=C(NCCC1=CCCCC1)C1CCN(Cc2cnn(-c3ccccc3)c2-n2cccc2)CC1`: the fluorescence fold increase was 1.16.
For `CC(=O)Nc1ccc(-c2cn3cccnc3n2)cc1`, the fluorescence fold increase is 5.32 (active).
For the compound `CCc1nnc(NC(=O)c2cccs2)s1`, the fluorescence fold increase was 1.
In the case of `CCOCC(=O)Nc1sc2c(c1C(=O)OCC)CCCC2`, the fluorescence fold increase was 1.11.
As to `COc1cccc(-c2nc3cc(C)ccc3o2)c1`, the fluorescence fold increase is 1.2.
The result for `Cc1ccc(N2CCN(S(=O)(=O)N(C)C)CC2)cc1Cl` reads 1.11.
For `O=C(Nc1nncs1)c1ccccc1NS(=O)(=O)c1cccs1` the value was 2.5 (active); for `CCOc1ccccc1N(CC(=O)NC1CCCCC1)C(=O)CCCC(=O)Nc1ccccn1`, 1.08.
The result for `Cc1ccc(-c2c3c(=O)n(C)c(=O)n(C)c3cn2-n2cnnc2)cc1` reads 1.07; that for `Fc1ccc2[nH]c3c(N4CCN(Cc5ccc6c(c5)OCO6)CC4)ncnc3c2c1`, 1.38.
Consider `O=c1[nH][nH]c(=O)c2cc(N3CCCC3)ccc12`, for which the fluorescence fold increase is 2.65 (active).
For `O=C(NCc1ccccn1)c1cnc2sccn2c1=O` the value was 2.7 (active).
The result for `COc1ccc(CCNC(=O)C2CCN(c3nn4c(=O)cc(C)nc4s3)CC2)cc1OC` reads 1.05.
The result for `COC(=O)c1cn(C)c2ccc(S(=O)(=O)N3CC(C)CC(C)C3)cc2c1=O` (stereo unspecified) reads 0.95; that for `COc1ccc(-c2[nH]nc3c2C(c2ccncc2)C(C#N)=C(N)O3)cc1` (stereo unspecified), 1.04; that for `CCc1ccc(NC(=O)CSc2nc3ccccc3c(=O)n2CCN2CCOCC2)cc1`, 1.09.
`Cc1cccc(OCc2nnc(SCn3nnc4ccccc4c3=O)o2)c1`: the fluorescence fold increase is 1.07.
The result for `Cc1ccc2c(CSc3nncs3)cc(=O)oc2c1` reads 1.02.
As for `CCOc1ccccc1-n1c(SCC(=O)NCc2ccco2)nnc1-c1ccncc1`, the fluorescence fold increase is 1.07.
The result for `COc1ccc(S(=O)(=O)Nc2ccc3c(c2)OCO3)cc1Cl` reads 1.03; that for `O=C(COc1ccccc1F)NC1CC1`, 1.01.
